This note sets out measurements from PubChem BioAssay AID1628 (Sanford-Burnham Center for Chemical Genomics, 2009).

Hit rate of the full screen: of about 190,000 compounds, about 930 (0.49%) were called active.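 Rule for the calls: active = z-score of insulin promoter reporter brightness in nuclei below -3 at 5 µM, with at least 500 cells counted; inconclusive = wells with under 500 cells, flagged as toxic or sparse; inactive = the rest.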 This is one part of the list. Potency and affinity values are given separately.

A short description of this experiment: insulin promoter down-regulators in MIN6 cells, imaging, high-content screening, mouse beta cells (AID 1628). As to conditions: MIN6 insulin promoter GFP reporter, at 5 µM, stronger effect = lower value.
Take `CCN1CC=C2C(C#N)=C(N)C(C#N)(C#N)C(CCc3ccccc3)C2C1` (stereo unspecified): the z-score is 13.8 (inactive). For `CC1CN(S(=O)(=O)c2ccc(C(=O)Nc3sc4c(c3C(N)=O)CCN(C)C4)cc2)CC(C)O1` (stereo unspecified), the z-score is 11 (inactive). In the case of `COc1ccccc1N/C(N)=N/c1nc(C(F)(F)F)cc(=O)[nH]1` it was 3.34 (inactive); in that of `CCOC(=O)C1CCN(S(=O)(=O)c2ccc3c(c2)CCCN3C(C)=O)CC1`, -4.86 (active); in that of `COc1ccc(-c2nnc3sc(C(C)N4C(=O)c5ccccc5C4=O)nn23)cc1` (stereo unspecified), 1.87 (inactive). The same measure for `CSc1c(C#N)c(N)nc2sc(C(=O)c3ccc(Cl)c(Cl)c3)c(N)c12`: 5.56 (inactive); for `Cc1ccc(-c2nc(C#N)c(NCCN3CCCCC3)o2)cc1`: -3.25 (active); for `O=c1c2ccccc2nc(-c2ccco2)n1/N=C/c1ccco1`: 2.3 (inactive). With `Cc1cc(/C=C2\NC(=S)N(C)C2=O)ccc1N1CCCC1`, the z-score was 14.3 (inactive). On to `CCC(C(=O)OCC(=O)Nc1cccc(S(=O)(=O)NC2=NCCCCC2)c1)c1ccccc1` (stereo unspecified), for which the z-score is 3.98 (inactive). On to `O=C(Nc1ccc(C2CCCCC2)cc1)C1CCCN(c2ncccn2)C1` (stereo unspecified), for which the z-score was 3.77 (inactive).

`Cc1cn(S(=O)(=O)c2ccc(Br)c3ccccc23)cn1`: the z-score was -4.36 (active). For the molecule `CCc1ccc2nc3sc(C(=O)N4CCc5ccccc54)c(N)c3cc2c1`, the z-score is 4.93 (inactive).

Consider `OC1(c2cn(Cc3ccccc3)nn2)CCCCC1`, for which the z-score was 5.88 (inactive). The same measure for `CCOc1cc(C)c(S(=O)(=O)Nc2ccc3cn[nH]c3c2)cc1C`: 4.24 (inactive); for `CCOc1cccc(NC(=O)Cc2cccs2)c1`: -3.39 (active).

Turning to `CCCCN1C(=O)/C(=C/C=C2\Oc3ccccc3N2CC)SC1=S`, the z-score is 16.7 (inactive). Regarding `O=C(CSc1ccccn1)Nc1cccc2ccccc12`, the z-score was 2.55 (inactive). In the case of `COc1cccc(/C=N/n2c(=O)[nH]c3ccccc32)c1OC` it was -4.61 (active); in that of `N#C/C(=C\C1=C(N2CCOCC2)C(=C/c2cccc([N+](=O)[O-])c2)/CC1)C(=O)Nc1ccccc1F`, 3.07 (inactive).

With `CCN(CC)c1ccc(C=C(c2nnnn2-c2ccccc2)c2nnnn2-c2ccccc2)cc1`, the z-score is 4.4 (inactive). In the case of `CCOc1ccccc1N1CC(O)=C(c2nc3ccccc3s2)C1=N`, the z-score is -3.91 (active). For `Cc1c(C(=O)NCc2cccnc2)oc2ccc(S(=O)(=O)N3CCCCCC3)cc12`, the z-score was -5.16 (active). In the case of `CCOc1ccc(-n2c(SCC(=O)NC(C)CC)nc3n[nH]c(C)c3c2=N)cc1` (stereo unspecified) it was 3 (inactive). The same measure for `COc1cc2cccc(OC)c(=O)c2c(OC)c1OC`: 0.56 (inactive). In the case of `CCCCn1c(=N)n(CCOc2ccc(C)cc2)c2ccccc21` it was -3.46 (active).
